Assay outcomes: PubChem, several laboratories
This is a sample that favours compounds with a hit; in the whole collection about 27% have one here.
CYP2C19 activ: activators of human cytochrome P450 2C19; AID 1025; 96,000 tested, under 10 active; activation factor at 5 µM; P33261; recombinant CYP2C19, luciferin-H EGE luminescence; stronger effect = higher value; 0 = fully inhibited enzyme, 1 = untreated enzyme;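 active means activation factor of at least 2 at 5 µM in the primary screen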;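 further: 0 = wells with 2.5 mM tranylcypromine and 1 = vehicle-only wells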
PTK2B oligo ant: antagonists of human Pyk2 oligomerization; Q293 cells, Pyk2 FERM NanoBiT luminescence; stronger effect = lower value; z-score (the deposit names both 25 µM and 10 µM); 99,000 tested, 0.83% active; AID 1347419;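 active means Z-score of -3 or lower, scaled per plate to the spread of control and sample wells; inactive means z-score above -3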;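 further: negative z-score means lost luminescence so less FERM oligomerization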
CYP2C9 act: increases human cytochrome P450 2C9 activity; P11712; recombinant CYP2C9, luciferin-H conversion, luminescence; stronger effect = higher value; factor 1 = untreated enzyme, 0 = blocked; activation factor at 5 µM; 96,000 tested, 1.4% active; AID 1024;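 active means activation factor of 2 or more for CYP2C9 at a 5 µM dose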;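 further: 0 = sulfaphenazole-blocked wells and 1 = vehicle-only wells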
Target sequence (P11712 whole entry, looked up): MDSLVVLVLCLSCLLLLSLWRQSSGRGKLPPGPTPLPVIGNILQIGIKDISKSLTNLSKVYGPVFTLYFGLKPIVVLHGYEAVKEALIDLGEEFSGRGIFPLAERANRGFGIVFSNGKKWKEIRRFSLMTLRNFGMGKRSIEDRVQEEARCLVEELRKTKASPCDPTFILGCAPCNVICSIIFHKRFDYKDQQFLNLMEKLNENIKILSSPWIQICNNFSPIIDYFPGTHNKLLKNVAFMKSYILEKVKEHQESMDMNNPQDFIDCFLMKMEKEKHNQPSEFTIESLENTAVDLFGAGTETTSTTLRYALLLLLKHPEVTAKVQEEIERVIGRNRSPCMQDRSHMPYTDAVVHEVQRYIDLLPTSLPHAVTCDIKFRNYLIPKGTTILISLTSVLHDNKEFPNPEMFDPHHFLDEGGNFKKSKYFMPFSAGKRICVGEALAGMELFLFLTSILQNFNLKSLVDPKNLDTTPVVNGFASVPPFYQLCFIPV
Cav32 inh: blocks human Cav3.2 T-type calcium channel | B-score at 10 µM | O95180 | 100,000 tested, 4% active | AID 449739 | Cav3.2-expressing cells, Fluo-4 calcium fluorescence FDSS; stronger effect = lower value;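 active means single-dose well whose peak fluorescence ratio is a statistical outlier from its plate by either plate-standardised score or position-corrected B-score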
CYP2C19 inh: human CYP2C19 inhibition. P33261. CYP2C19 Supersomes, luciferin-H EGE luminescence, 30 min. inhibition, % at 5 µM. 96,000 tested, 21% active;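 active means CYP2C19 inhibition above a set limit at 5 µM in the primary screen, cut at about 50% in these data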;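 further: plate controls were negative control wells for no effect and 2.5 mM tranylcypromine positive control for full effect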
CYP2C9 inhib: human CYP2C9 inhibition. P11712. CYP2C9 Supersomes, luciferin-H conversion, luminescence. inhibition, % at 5 µM. 96,000 tested, 20% active. AID 777;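 active means blocking of liver enzyme CYP2C9 beyond about 50% at 5 µM, limit read from the data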
The depositor's hits bear a star; · = no result shown.

SMILES	CYP2C19 activ	PTK2B oligo ant	CYP2C9 act	Cav32 inh	CYP2C19 inh	CYP2C9 inhib
CC(C)CCn1c(Sc2nc3ccccc3o2)nc2c1c(=O)[nH]c(=O)n2C	·	0.31	·	·	·	·
COc1ccccc1CNC(=O)C1CC(=O)N(c2ccc(C)c(C)c2)C1 (stereo not drawn)	0.4	-0.17	2.5*	0.534	57.9*	-152.4
CS(=O)(=O)N(CC(=O)N1CCN(c2ccccc2F)CC1)c1cc(C(F)(F)F)ccc1Cl	0.7	0.3	1.8	-2.3	28.6	-76.4
O=[N+]([O-])c1ccc2nc(-c3ccc(Cl)cc3)n(OCc3ccccc3)c2c1	0.9	-3.08*	0.8	·	5.9	17.8
CC(=O)Nc1ccc(S(=O)(=O)Oc2cccc(N3C(=O)C4CC=CCC4C3=O)c2)cc1 (stereo not drawn)	0.6	-1.04	0.4	0.0124	42.7	58.6*
